# Laboratory results: PubChem BioAssay (NCI)
# Compounds without any hit were thinned out: in the full panel of roughly 83,000, 20% have a hit.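 Interpretation: 100, growth as untreated; towards 0, rising growth inhibition; 0, no net growth; 0 to -100, cell death. Compounds scoring below 10 were considered active.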 Values without a mark were called inactive. The source made the active and inactive calls.
# Experiments:
# Assay in all cases: NCI-60 one-dose screen, 48 h (100 = growth as untreated, 0 = no growth, -100 = all killed)
# Conditions in all cases: 10 µM
# [1] = test system: NCI-H23 lung
# [2] = test system: NCI-H226 lung
# [3] = test system: NCI-H322M lung
# [4] = test system: HOP-62 NSCLC
# [5] = test system: NCI-H460 lung
# [6] = test system: HOP-92 NSCLC
# [7] = test system: NCI-H522 lung
# [8] = test system: A549/ATCC NSCLC
# [9] = test system: 786-0 renal
# [10] = test system: COLO 205 colon
# [11] = test system: DU-145 prostate
# [12] = test system: K-562 leukemia
# [13] = test system: MALME-3M melanoma
# [14] = test system: MDA-MB-231 breast
# [15] = test system: RXF 393 renal
# [16] = test system: SF-268 CNS
# [17] = test system: SF-295 CNS
# [18] = test system: SF-539 CNS
# [19] = test system: UACC-257 melanoma
# [20] = test system: M14 melanoma
Structure (SMILES),growth [1] [%],growth [2] [%],growth [3] [%],growth [4] [%],growth [5],growth [6],growth [7],growth [8] [%],growth [9],growth [10],growth [11],growth [12],growth [13],growth [14],growth [15],growth [16],growth [17],growth [18],growth [19] [%],growth [20]
CCc1cc2n(n1)-c1ncc(C(=O)OC)cc1Oc1ccccc1-2,104,99.8,108,95.4,104%,86.2%,94.2%,91.4,100%,116%,111%,102%,120%,102%,114%,103%,101%,97.9%,104,108%
c1ccc(CC(NCCNC(Cc2ccccc2)c2ccccc2)c2ccccc2)cc1 (stereo not given),25,38,66.2,61.1,-13.9% (active),-9.41% (active),-40.5% (active),36.8,35.9%,-59.5% (active),15.7%,-25.7% (active),-22.5% (active),7.83% (active),-8.13% (active),43.1%,2.14% (active),32.3%,48.5,2.08% (active)
COc1cc(CSc2nc3ccc(Cl)cc3c(=O)n2-c2ccccc2)cc(OC)c1OC,79,89.2,85.7,72,96.6%,89%,38.5%,73.9,89.3%,84.5%,92.9%,38.2%,76.5%,63%,68.9%,77.7%,84.2%,78.9%,89.7,93.2%
CCOC(=O)c1ccc(N(C=O)CCC(=O)CCl)cc1,19.5,36.2,75.6,29.8,4.12% (active),-7.96% (active),-71.9% (active),12.3,2.2% (active),-9.81% (active),-25.8% (active),4.03% (active),45.1%,-16.5% (active),-37.7% (active),6.04% (active),-16.1% (active),-31.2% (active),39,-5.18% (active)
CCN1CCN(c2ccc(Nc3ncnc4c3nnn4CCc3cc(OC)cc(OC)c3)cc2)CC1,88.8,85.8,95.6,99.4,106%,89.6%,96.1%,95.5,99.6%,89.3%,104%,77.7%,92.6%,95.4%,97.7%,97.4%,90.2%,95.5%,84.8,98.6%
COC(=O)c1cnc2c(c1)Oc1ccccc1-c1ccnn1-2,95.8,83.9,105,92.5,104%,86.9%,80.3%,86.3,90.6%,101%,109%,90.7%,101%,94.8%,107%,98.7%,105%,97%,101,98.8%
CC1=CC2OC34COC3CC(OC(=O)C(F)(F)F)C4(C)C2(C)CC1 (stereo not given),110,98.7,96.1,97.4,104%,104%,103%,97.8,101%,99.7%,108%,120%,109%,101%,93.9%,103%,100%,98.4%,103,96%
CCCCC(CC#N)(CCC)CCC,105,109,95.6,116,109%,99.7%,97.5%,94.4,95.5%,106%,108%,101%,82.7%,126%,126%,101%,96.7%,100%,110,97.4%
COC(=O)c1cnc2c(c1)Oc1ccc(Cl)cc1-c1cc(C)nn1-2,74.5,66.3,66.9,68.3,29.5%,85.6%,82.3%,59.2,97.5%,71.5%,79.6%,95.8%,94.8%,35%,89.8%,78.9%,92.3%,46.1%,107,95.3%
COc1ccc(-c2nsc3c2NC(=O)CC3c2cccc(Cl)c2)cc1 (stereo not given),46.9,75,36,27.8,13.3%,-2.09% (active),-6.59% (active),30.2,46.4%,-40.6% (active),23.7%,10.4%,26.2%,51.6%,-1.29% (active),57.2%,5.03% (active),-14.1% (active),45,19.2%
